High-throughput results as filed in PubChem.
Smad3 inh – Smad3 (human) transcription factor binding inhibition. P84022. 88,000 compounds, 0.29% hits. inhibition, % at 25 µM. TR-FRET Smad3/Dy647-FoxH1 peptide binding, europium anti-His;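 active = compounds that reduce the energy-transfer binding signal between the protein and its labelled peptide by more than half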;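 note: 0% = Smad3 plus labelled peptide maximal FRET and 100% = peptide-only background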
Target sequence (P84022 whole entry, looked up): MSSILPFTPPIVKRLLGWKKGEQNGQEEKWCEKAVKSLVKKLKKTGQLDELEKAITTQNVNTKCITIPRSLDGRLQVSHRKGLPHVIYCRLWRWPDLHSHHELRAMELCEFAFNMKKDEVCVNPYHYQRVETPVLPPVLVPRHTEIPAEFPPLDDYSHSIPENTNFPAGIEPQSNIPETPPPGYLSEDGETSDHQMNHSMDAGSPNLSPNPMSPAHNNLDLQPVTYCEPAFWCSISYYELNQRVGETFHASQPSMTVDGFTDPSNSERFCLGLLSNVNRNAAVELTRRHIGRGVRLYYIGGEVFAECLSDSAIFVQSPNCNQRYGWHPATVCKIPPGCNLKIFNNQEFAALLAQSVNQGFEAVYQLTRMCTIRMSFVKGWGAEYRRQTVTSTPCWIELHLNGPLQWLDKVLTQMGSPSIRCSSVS
ERa SRC1 pot – enhances coactivator binding to human estrogen receptor alpha; AID 639; 86,000 compounds, 1.3% hits; P03372; TR-FRET ERalpha-LBD/SRC-Cy5 coactivator binding, 2 h; 100 = basal binding, no effect; coactivator binding (% of control), % at 25.6 µM; in the data active = activity above about 200%;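 note: binding measured in presence of low estradiol as agonist stimulus; 0% = peptide alone without receptor and 100% = receptor with peptide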
ERa coact inh – ER-alpha (human) coactivator binding inhibition | AID 629 | P03372 | TR-FRET ER-alpha LBD / SRC-1 peptide, estradiol-bound | 86,000 compounds, 1.7% hits | inhibition, % at 25.6 µM; in the data active = inhibition above about 50%;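 note: 0% = receptor plus peptide control and 100% = peptide only without receptor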
ERb coact inh – blocks coactivator binding to human estrogen receptor beta. 86,000 compounds, 1.3% hits. TR-FRET ER-beta LBD / SRC1-Cy5 peptide binding; receptor agonist-loaded with 1 µM estradiol. AID 633. inhibition, % at 25.6 µM. Q92731;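 active = compounds whose percent inhibition of the receptor-coactivator binding signal exceeds about 50% in the single-dose screen, limit read from the data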;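 note: 0% = receptor plus peptide wells without compound and 100% = peptide-only wells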
* marks the source's active call; other numbers are inactive results; . = no result shown; [ ] = dose if it differs, or a comment. Hits are enriched below; roughly 3.7% of the tested compounds scored in any of these assays.

SMILES | Smad3 inh | ERa SRC1 pot | ERa coact inh | ERb coact inh
c1ccc(OCc2nnc3sc(C4COc5ccccc5O4)nn23)cc1 (stereo unspecified) | -4.3 | 105.6 | 57.7* | 60.4*
O=c1oc2ccccc2c(Nc2ccc3ccccc3c2)c1[N+](=O)[O-] | 8.9 | 53.6 | 70.9*[fluorescence artefact?] | 17.9
COc1ccc(C(=O)c2ccc(N3CCN(C(=O)c4ccc(F)cc4)CC3)c(F)c2)cc1Br | 10.6 | 291.9*[fluorescence artefact?] | 24.1 | 22.5
CCSc1nnc(NC(=O)c2ccccn2)s1 | 5.8 | 91.7 | 9.7 | -4.3
CC1C(C(=O)Nc2ccccc2)CCCC1(C)C(=O)O (stereo unspecified) | 6.8 | 109.9 | -8.5 | -0.5
N[C@@H](Cc1cccc([N+](=O)[O-])c1)C(=O)O | 11.8 | . | . | .
CCNc1ccc(Br)cc(C(=O)/C=C/c2ccccc2Cl)c1=O | 9.9 | 93.9 | 80.4* | 74.1*[fluorescence artefact?]
COc1cc(NCCCCCCCN)c2ncccc2c1 | 16.1 | 38.0 | 77.6*[fluorescence artefact?] | 39.0
C1CCC(c2nn3c(-c4n[nH]c5c4CCC5)nnc3s2)CC1 | 11.6 | 19.8 | 75.0* | 61.4*
Cc1cc(C)c2nc(SCC(=O)N3CC(=O)Nc4ccccc43)c(C#N)cc2c1 | 5.5 | 461.1*[fluorescence artefact?] | 27.9 | 32.8
CCOc1ncccc1C(=O)OCc1cc(=O)n2c(n1)sc1ccccc12 | 7.6 | 115.3 | 83.6*[fluorescence artefact?] | 56.2*[fluorescence artefact?]
Nc1ccc(S(=O)(=O)c2ccc(NC(=O)c3cccnc3)cc2)cc1 | 56.7* | . | . | .
CCCCCn1c(=O)[nH]c2cc(C(=O)NCc3ccc4c(c3)OCO4)ccc2c1=O | -10.5 | 141.3 | 60.5*[fluorescence artefact?] | 49.4
CN1CCc2nc(SCC(=O)Nc3ccc(F)cc3)c(C#N)cc2C1 | 15.3 | 37.7 | 82.9* | 49.2
COCCn1c(C)cc(C(=O)COC(=O)c2ccc(N3CCCC3=O)cc2)c1C | -1.7 | 87.7 | 0.3 | -0.4
Cc1ccc(-n2c(SCC(N)=O)nnc2-c2cccnc2)c(C)c1 | 7.2 | 101.1 | -4.5 | -6.8
Brc1cc(Br)c2nc(-c3cccs3)ccc2c1 | 8.8 | 240.9*[fluorescence artefact?] | -0.3 | -5.4
COc1cc(C(=O)Nc2nnc(-c3sccc3C)s2)cc(OC)c1OC | -276.0 | 475.5* | 31.5 | 31.0
O=[N+]([O-])c1ccccc1N=Nc1c(O)[nH]c2ccc(S(=O)(=O)O)cc12 | 62.6* | . | . | .
O=C1c2ccccc2C(=O)N1c1ccc(Cc2ccc(N3C(=O)c4ccccc4C3=O)cc2)cc1 | 9.9 | . | . | .
Clc1ccc2nc(CSc3nnc(-c4c[nH]c5ccccc45)o3)cn2c1 | 10.9 | 260.8*[fluorescence artefact?] | 31.1 | 42.0
CC/C(=N/Nc1ccccc1Cl)c1cnnc(-c2ccccc2)n1 | 0.0 | 117.3 | -1.5 | -5.8
Cc1ncc(CSC(=N)N)n1Cc1ccccc1 | 8.4 | . | . | .
O=C(Nc1nc(-c2nc3ccccc3s2)cs1)C1CC1 | -4.4 | 100.8 | 0.4 | -9.0
O=c1[nH]c2ccc(Cl)cc2c(-c2ccccc2)c1N1CCOCC1 | 3.1 | 357.2*[fluorescence artefact?] | 18.1 | 22.9
SMILES | Smad3 inh | ERa SRC1 pot | ERa coact inh | ERb coact inh
Cc1ccc2cc(C#N)c(N3CCCN(S(=O)(=O)c4ccccc4)CC3)nc2c1 | -5.6 | 349.6*[fluorescence artefact?] | 31.7 | 26.8
C[C@H](Br)C(=O)c1ccc2cc(Br)c3ccccc3c2c1 | -18.4 | . | . | .
CN(C)S(=O)(=O)N(CC(=O)N(Cc1ccccc1)Cc1ccccc1)c1ccccc1 | -0.8 | 110.6 | 54.5* | 37.3
CCOC(=O)c1nn(-c2ccc(Cl)cc2)c2nc(CC)c(C#N)c(=O)n12 | 24.8 | 202.5* | 12.1 | 3.5
Brc1ccccc1-c1nnc(CSc2nnnn2-c2ccccc2)o1 | 4.2 | 88.0 | 51.0* | 26.6
COc1cccc(C(=O)Nc2cccc(-c3nnc(-c4ccco4)o3)c2)c1 | 12.7 | 102.1 | -13.2 | -1.1
C[C@@](N)(/C=C/c1ccccc1)C(=O)O | -11.5 | . | . | .
O=C(O)CC(Cn1[nH]nnc1=S)c1ccccc1 (stereo unspecified) | 3.1 | 107.9 | -9.0 | 52.2*
O=C(Nc1cccc(-c2nnc(-c3ccccc3)o2)c1)c1ccco1 | 2.6 | 128.2 | 13.5 | 5.9
COc1ccc(N2CCn3c2nc2c3c(=O)n(CCCc3ccccc3)c(=O)n2C)cc1 | 21.1 | 32.7 | 87.3*[fluorescence artefact?] | 42.7
CN(C)CN1C(=O)S/C(=C2\C(=O)N(CN(C)C)c3ccccc32)C1=O | 14.9 | . | . | .
O=C(Nc1ccccc1)c1cccc(-c2nnc(-c3ccccc3)o2)c1 | -36.4 | 309.2*[fluorescence artefact?] | 6.6 | 19.7
CCS(=O)(=O)N1Cc2ccccc2CC1C(=O)N1CCN(c2cccc(C)c2C)CC1 (stereo unspecified) | -11.7 | 60.5 | 80.1*[fluorescence artefact?] | 51.2*
O=C(NC1=NCCS1)c1ccc(-c2ccc(Cl)cc2)o1 | -1.1 | 83.3 | 6.4 | 9.4
Cc1ccc(Nc2nnc(SCC(=O)NCc3ccco3)s2)cc1 | 6.5 | 74.2 | 68.2* | 49.2
CN(Cc1ccccc1)S(=O)(=O)c1cccc2cccnc12 | -9.1 | 113.5 | -3.9 | -8.8
N#Cc1nc(-c2ccc(OCc3ccc(Cl)cc3)cc2)oc1N1CCOCC1 | -102.9 | 277.6*[fluorescence artefact?] | 49.5 | 25.1
Clc1ccc(-c2ccc(-c3nn4c(-c5ccco5)nnc4s3)o2)cc1 | 8.7 | 123.5 | 74.2* | 45.8
CCOc1cccc(C(=O)Nc2nc(-c3ccc(S(=O)(=O)N4CCOCC4)cc3)cs2)c1 | 1.2 | 165.8 | -2.1 | -6.8
Cc1ccc(C(C(=O)NC(C)(C)C)N(Cc2cccs2)C(=O)c2csnn2)cc1 (stereo unspecified) | 4.7 | 114.5 | 59.7* | -4.3
O=C(Nc1ccc2oc(-c3ccccc3F)nc2c1)c1cncc(Br)c1 | 3.0 | 164.0 | 53.7* | 28.3
CN(C)c1ccc(/C=c2\sc3nc(-c4ccccc4)nn3c2=O)cc1 | -3.3 | 52.3 | 69.4*[fluorescence artefact?] | 33.5
CCOc1[nH]c(/N=C/c2ccco2)c(C#N)c1C#N | 10.4 | 71.6 | 34.7 | 59.7*
Cc1cccc(-n2c(SCc3cc(=O)n4c(C)cccc4n3)nc3[nH]ncc3c2=O)c1 | 9.3 | 82.1 | -5.9 | 53.1*
c1ccc(-c2nnc3sc(Cc4cccs4)nn23)cc1 | 9.1 | 46.1 | 64.2*[fluorescence artefact?] | 56.9*
SMILES | Smad3 inh | ERa SRC1 pot | ERa coact inh | ERb coact inh
COc1cc(S(=O)(=O)NCC2OCCc3ccccc32)ccc1-n1cnnn1 (stereo unspecified) | -5.2 | 100.7 | -1.4 | -5.2
O=c1[nH]c(CN2CCN(c3ccccc3Cl)CC2)nc2ccsc12 | 7.5 | 103.5 | -5.6 | 1.0
NC(=O)c1sc2nc3c(c(-c4ccc(Cl)cc4)c2c1N)CCCC3 | 4.2 | 251.6*[fluorescence artefact?] | 10.9 | 20.7
Nc1cc(-c2nn[nH]n2)ccc1F | 8.6 | 58.6 | 43.1 | 59.6*[fluorescence artefact?]
CCn1nc(C)c(NC(=O)CSc2nnc(-c3ccco3)n2C)c1C | 3.9 | 118.6 | 5.6 | 2.1
Cc1ccc(S(=O)(=O)N=Nc2c(O)[nH]c3ccccc23)cc1 | -3.6 | 108.5 | 6.6 | 3.5
Cc1ccc2cc(C#N)c(N3CCCN(S(=O)(=O)c4ccc(F)cc4)CC3)nc2c1 | 11.8 | 349.1*[fluorescence artefact?] | 44.1 | 51.3*[fluorescence artefact?]
COc1ccc(CNC(=O)COC(=O)c2cc(-c3cccs3)nc3ccccc23)cc1OC | -1.8 | 72.4 | 36.6 | 5.8
OCCCNCc1ccncc1 | 1.0 | . | . | .
